# Inconclusive results are not listed. Active and inactive are the calls of the source. The call rests on the fitted dose curve; in most records, active means well fitted cell-killing curve with a large enough effect in the repeat runs; inconclusive means weak or mixed curves, or effect the other way; inactive means no such curve, though single readings can be large or run the other way.
# Test: qHTS assay to identify small molecule antagonists of the sonic hedgehog signaling (Shh) pathway - cell viability counter screen (AID 1259367); further: nearly all actives have a fitted effect of over 55% in size
# Settings: NIH/3T3 Gli1-Luc viability, CellTiter-Fluor, 24 h; series mostly up to 92.4 µM; viability change, negative = cytotoxic: at the top concentration
# Description: National Center for Advancing Translational Sciences [NCATS]
# NIH Chemical Genomics Center [NCGC]
# U.S. Environmental Protection Agency [EPA]
# National Institutes of Environmental Health Sciences [NIEHS]
# National Toxicology Program [NTP]
# U.S. Food and Drug Administration [FDA]
# The sonic hedgehog (Shh) pathway is essential for normal embryonic development. Dysregulation of the Shh pathway can cause severe developmental defects in organs. Therefore chemicals that interfere with the pathway are potential developmental toxicants. A cell line designated 3T3Gli1-Luc (DMB/OARSA/CFSAN/FDA, Laurel, MD), a NIH/3T3 derived clone containing stably integrated Gli1-Luc reporter is used to detect chemical interference of the Shh pathway, by changes in the expression of the firefly Luc gene under the control of the Gli1 transcriptional response element. This cell line was used to screen Tox21 libraries for identifying and prioritizing the potential developmental toxicants that interfere Shh pathway. Conditioned medium-stimulated mode was used to screen for chemicals inhibiting Shh signaling. The cytotoxicity of the compounds was tested in parallel by measuring the cell viability using CellTiter-Fluor assay system (Promega, Madison, WI) in the same wells.
# Tox21 Assay Protocol Summary:
# 3T3 Gli1-Luc cells were dispensed at 2,000 per well in 5uL of culture medium into white solid bottom 1536-well plates (Greiner Bio-One, Monroe, NC) using a Multidrop Combi (Thermo Scientific, Waltham, MA) dispenser. The assay plates were incubated at 37 C and 5% CO2 for 4hr, and then 23nL of compounds dissolved in DMSO and positive control were transferred using a Pintool station (Wako, San Diego, CA). The compound transfer was followed by the addition of 1ul conditioned medium or assay buffer using two separate tips of Flying Reagent Dispenser (FRD, Aurora Discovery, San Diego, CA). The assay plates were incubated at 37C and 5% CO2 for 24hr. For viability read, after 23hr of compound treatment, 1uL of CellTiter-Fluor reagent (Promega Corporation, Madison, WI) was added to each well of the assay plates using Flying Reagent Dispenser (FRD, Aurora Discovery, San Diego, CA) and incubated the assay plates at 37C for 1hr. The fluorescence signal was quantified using a ViewLux plate reader (Perkin Elmer, Shelton, CT).
# On the % scale 0 is the no-effect control and ±100 the full control effect; potency means the concentration at half of the fitted maximal effect.
Compound,"viability change, negative = cytotoxic",Potency
CC1CCc2cc(F)cc3c(=O)c(C(=O)O)cn1c23 (stereo not given),-2.54% [at 42.5 µM] (inactive),
Cc1cc(CC(=O)O)c(C)n1-c1ccc(Cl)cc1,-2.66% [at 42.5 µM] (inactive),
CC(C(=O)O)c1ccc(C(=O)c2ccccc2)s1 (stereo not given),3.96% [at 42.5 µM] (inactive),
O=C(O)C1CCC(C(=O)O)CC1 (stereo not given),2.47% (inactive),
C#CCOC(=O)[C@@H](C)Oc1ccc(Oc2ncc(Cl)cc2F)cc1,0.92% (inactive),
CCN(CC)CCNC(C(=O)OCCC(C)C)c1ccccc1 (stereo not given),-12.4% [at 42.5 µM] (inactive),
COC(=O)C(C)=O,2.73% (inactive),
CC(C)=CCCC(C)CC=O (stereo not given),3.1% (inactive),
O=C(Cl)c1c(Cl)cccc1Cl,1.27% (inactive),
CCN(CCO)CCCC(C)Nc1ccnc2cc(Cl)ccc12 (stereo not given),1.32% [at 8.39 µM] (inactive),
CCCCCc1ccc(N)cc1,-0.475% (inactive),
CCN(CC)CCOc1ccc2c(c1)C(=O)c1cc(OCCN(CC)CC)ccc1-2,-2.51% [at 42.5 µM] (inactive),
NC1CCN(c2nc3c(cc2F)c(=O)c(C(=O)O)cn3-c2ccc(F)cc2F)C1 (stereo not given),-8.17% [at 42.5 µM] (inactive),
CCOC(=O)C1=C(C)NC(C)=C(C(=O)OC)C1c1cccc([N+](=O)[O-])c1 (stereo not given),-21% [at 42.5 µM] (inactive),
CC(=O)Nc1ccc(/C=N/NC(N)=S)cc1,0.108% [at 42.5 µM] (inactive),
CN1CCC(OC(c2ccccc2)c2ccccc2)CC1,-12.9% [at 42.5 µM] (inactive),
CN(C)CC/C=C1\c2ccccc2COc2ccccc21,-25.2% [at 42.5 µM] (inactive),
CCOC(=O)C1=NN(c2ccccc2)C(=O)C1,3.86% (inactive),
O=S(=O)(O)c1ccc(O)c2ncccc12,15.1% (inactive),
Cc1ccc2c(ccc3ccccc32)c1,-3.91% (inactive),

Compound,"viability change, negative = cytotoxic",Potency
O=C(NN1CCCC1)NS(=O)(=O)c1ccc(Cl)cc1,1.11% [at 42.5 µM] (inactive),
CN(c1nccc(=O)[nH]1)C1CCN(c2nc3ccccc3n2Cc2ccc(F)cc2)CC1,-14.5% [at 42.5 µM] (inactive),
C[C@@H](C1=C(CCN(C)C)Cc2ccccc21)c1ccccn1,-22.7% [at 42.5 µM] (inactive),
CCCCCCCCCCCCCCC1CO1 (stereo not given),2.61% (inactive),
c1ccc(CNCc2ccccc2)cc1,1.61% (inactive),
CCCCOC(=O)/C=C\C(=O)OCCCC,3.51% (inactive),
NC[C@H]1O[C@H](O[C@H]2[C@H](O)[C@@H](O[C@H]3O[C@H](CO)[C@@H](O)[C@H](N)[C@H]3O)[C@H](N)C[C@@H]2N)[C@H](O)[C@@H](O)[C@@H]1O,-30.1% [at 8.39 µM] (inactive),
CCCC[C@H]1CN(CC2CCOCC2)C(=O)OC12CCN(C1(C)CCN(C(=O)c3c(C)ncnc3C)CC1)CC2,1.86% (inactive),
CC(C)CCCC(C)CCO (stereo not given),-17.9% (inactive),
CC[C@H](C)[C@H](N)C(=O)O,0.596% [at 42.5 µM] (inactive),
C[Si](C)O[Si](C)(C)O[Si](C)(C)O[Si](C)C,-1.08% (inactive),
CC(Cc1cccc(C(F)(F)F)c1)NCCOC(=O)c1ccccc1 (stereo not given),-20.7% [at 42.5 µM] (inactive),
Cn1c(NCCN(CCO)CCCc2ccc([N+](=O)[O-])cc2)cc(=O)n(C)c1=O,1.72% [at 42.5 µM] (inactive),
Cc1cc(C)c(S(=O)(=O)O)cc1N=Nc1cc(S(=O)(=O)O)c2ccccc2c1O,,30.6 µM (active)
C=CCCCCCC,-21.7% (inactive),
SC1CCCC1,1.61% (inactive),
CC(=O)O[C@@H]1C(=O)O[C@@H]2[C@H]1OC(=O)[C@@H]2OC(C)=O,-2.38% [at 42.5 µM] (inactive),
COCCCCCCCCOCCC[Si](C)(O[Si](C)(C)C)O[Si](C)(C)C,11.3% (inactive),
CCCCCCCC/C=C\CCCCCCCC(N)=O,-2.4% (inactive),
Nc1nc(N)c(-c2ccccc2)s1,-1.43% [at 42.5 µM] (inactive),
